Screening results as filed in PubChem BioAssay.
Pf growth 96h: Primary qHTS for delayed death inhibitors of the malarial parasite plastid, 96 hour incubation | P. falciparum luciferase reporter growth, 96 h | Potency, µM (series often up to 28.7 µM), most hits filed as inhibitors | 320,000 compounds, 6.9% hits | AID 504834, 2011
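Luminescence readout: decreased luciferase signal marks inhibited growth of reporter-expressing P. falciparum in infected red cells (2% hematocrit, 0.05% parasitemia final), exposed to compound two generations (96 h, 37 C, 5% CO2).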
AmpC no deterg: qHTS Inhibitors of AmpC Beta-Lactamase (assay without detergent) | Potency, µM (doses to about 57.1 µM), most hits filed as inhibitors | AmpC nitrocefin hydrolysis, absorbance 480 nm, 0.0001% Triton | 330,000 compounds, 0.52% hits | P00811; also: nearly all actives have a fitted effect of over 20% in size
Target sequence (P00811 whole entry, looked up): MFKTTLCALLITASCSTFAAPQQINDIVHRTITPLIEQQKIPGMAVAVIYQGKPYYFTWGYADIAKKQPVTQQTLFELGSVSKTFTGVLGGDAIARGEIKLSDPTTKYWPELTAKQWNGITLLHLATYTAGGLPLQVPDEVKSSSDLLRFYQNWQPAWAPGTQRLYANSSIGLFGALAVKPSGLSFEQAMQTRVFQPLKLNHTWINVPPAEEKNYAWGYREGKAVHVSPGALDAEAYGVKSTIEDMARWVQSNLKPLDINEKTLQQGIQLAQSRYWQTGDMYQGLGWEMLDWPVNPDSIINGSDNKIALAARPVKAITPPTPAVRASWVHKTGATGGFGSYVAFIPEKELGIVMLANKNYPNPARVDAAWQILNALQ
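20 mM phosphate pH 7.0 + 0.01% (detergent screen) or 0.0001% Triton X-100; 5.3 nM AmpC reagent; cpd preinc 15 min RT; nitrocefin (800 uM stock) to start; A480 q20 s × 4 min; Activity was normalised to no-enzyme and no-compound control wells.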
AmpC detergent: qHTS Inhibitors of AmpC Beta-Lactamase (assay with detergent). P00811. AmpC hydrolysis of nitrocefin, absorbance 480 nm, 0.01% Triton. Potency, µM (series often up to 114 µM), hits mostly inhibitors. 370,000 compounds, 0.041% hits. AID 485294, 2010; also: nearly all actives have a fitted effect of over 25% in size
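20 mM phosphate pH 7.0 + 0.01% (detergent screen) or 0.0001% Triton X-100; 5.3 nM AmpC reagent; cpd preinc 15 min RT; nitrocefin (800 uM stock) to start; A480 q20 s × 4 min; Activity was normalised to no-enzyme and no-compound control wells.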
Sm TGR block: qHTS Assay for the Inhibitors of Schistosoma Mansoni Peroxiredoxins | Schistosoma mansoni thioredoxin glutathione reductase (TGR), Q962Y6 | purified TGR, DTNB reduction, TNB absorbance 405 nm | Potency, µM (series often up to 114 µM), usual class: inhibitors | 360,000 compounds, 3% hits | AID 485364, 2010; also: nearly all actives have a fitted effect of over 60% in size
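First, TGR (20 nM dispensed) and NADPH were mixed with compound. Second, a 15 min room-temperature incubation followed. Third, further NADPH and then DTNB were added to start the reaction. Finally, TNB absorbance was monitored kinetically.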
Pf growth 48h: Primary qHTS for delayed death inhibitors of the malarial parasite plastid, 48 hour incubation; P. falciparum luciferase growth in erythrocytes, 48 h; Potency, µM (highest dose often 28.7 µM), most hits filed as inhibitors; 310,000 compounds, 5.9% hits
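Luminescence readout; reporter = integrated firefly luciferase in P. falciparum. RBC culture at 2% hematocrit, 0.1% parasitemia final, 37 C/5% CO2; decreased signal taken as growth inhibition.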
SARS PLP yeast: qHTS of Yeast-based Assay for SARS-CoV PLP | Potency, µM (highest dose often 32.9 µM), most hits filed as activators | S. cerevisiae expressing SARS-CoV PLpro, growth rescue | 330,000 compounds, 0.19% hits | AID 485353, 2010; calls by dose curve; also: nearly all actives have a fitted effect of over 55% in size
A number is an active result; - = inactive; ? = inconclusive; . = not tested or not shown; [ ] = another dose, or the depositor's remark. In the library only some 12% were active in any assay of this set; here they are far more common. Unless noted, calls follow the shape of the dose curve; as a rule, active = well fitted curve in the direction sought with a large enough effect; inconclusive = small, poorly fitted or top-dose-only effect, or another doubt; inactive = no such curve, though single readings can be large; an effect the other way counts as inactive or inconclusive.

SMILES	Pf growth 96h	AmpC no deterg	AmpC detergent	Sm TGR block	Pf growth 48h	SARS PLP yeast
O=C(Nc1ccccc1)Nc1nncs1	-	-	?	-	-	-
Cc1ccc(C(=O)NCC(c2cccs2)S(=O)(=O)c2cccs2)cc1 (stereo not given)	.	.	-	?	.	.
COc1cc2nc(CN(C)Cc3ccc(Cl)cc3)[nH]c(=O)c2cc1OC	?	-	-	-	-	-
Cc1ccc([N+](=O)[O-])cc1N=C(c1cccc(Br)c1)N1CCOCC1	13µM	-	?	-	?	-
N#Cc1c(N)oc(-c2ccco2)c1-c1ccco1	-	-	-	35µM	-	-
COc1ccc(C)cc1NC(=O)Cn1c(=O)oc2cc(S(=O)(=O)N3CCCCC3)ccc21	.	.	-	-	.	.
O=C(CS(=O)(=O)c1cn(Cc2ccccc2Cl)c2ccccc12)N1CCOCC1	-	-	-	-	-	-
Cc1cc(NC(=O)CS(=O)(=O)c2cn(Cc3cccc(F)c3)c3ccccc23)no1	?	-	-	-	.	-
CCSc1nnc(-c2cccc(S(=O)(=O)N(C)C)c2)n1-c1cc(OC)ccc1OC	?	-	-	-	?	-
Clc1ccccc1Nc1c2c(nc3ncnn13)CCC2	3.3µM	-	-	-	12µM	-
CN(C)c1ccnc(Nc2ccc(O)cc2)c1C#N	10µM	-	?	-	?	-
CN(C)S(=O)(=O)c1ccc(Cl)c(NC(=O)c2ccncc2)c1	-	-	-	-	-	-
Cc1cc(NC(=O)CSc2ccc3nnc(-c4ccc(Cl)cc4)n3n2)no1	-	-	-	-	.	-
C=CCC1(CC=C)CCCN1C(=O)c1cc(COc2ccccc2SC)on1	-	-	-	-	15µM	-
COc1ccc(NC(=O)c2nnn(CC(=O)Nc3cc(C)cc(C)c3)c2N)c(OC)c1	.	.	-	-	.	.
C[C@@H]1C[C@@H]2OC(=O)[C@]3(C)[C@H]2[C@@H](OC3(C)O)[C@]2(C)C(=O)C=C[C@H]12 (stereo not given in full)	?	-	-	?	13µM	-
c1ccc(-c2ccc(C(c3ccccc3)n3ccnc3)cc2)cc1 (stereo not given)	4.8µM	-	-	-	2.1µM	-
CCOC(=O)C1CCCN(S(=O)(=O)c2cc(Br)cc3c2N(C(=O)CC)CC3)C1 (stereo not given)	-	-	-	-	?	-
Cc1nnsc1C(=O)NNC(=O)c1cccc2ccccc12	-	-	-	-	-	-
O=C(C1=C[C@@H](C2CC2)C[C@@H](OCc2ccc(CO)cc2)O1)N1CCN(Cc2ccccc2)CC1	?	-	-	-	?	-
c1ccc(Nc2c3c(nc4ncnn24)CCC3)cc1	12µM	-	-	?	-	-
CCOC(=O)c1cn(CC)c2cc(N3CCSCC3)c(F)cc2c1=O	-	-	-	-	0.93µM	-
CCOC(=O)C1CCCN(S(=O)(=O)c2cc(Br)cc3c2N(C(=O)C2CC2)CC3)C1 (stereo not given)	-	-	?	-	3.3µM	-
Cc1ccc(O)c(-c2cc(C(=O)NCc3ccncc3)[nH]n2)c1	4.1µM	-	?	-	2.9µM	-
O=C(Nc1cccc(F)c1)C1CCN(S(=O)(=O)c2cccc3nsnc23)CC1	.	.	-	-	.	.
SMILES	Pf growth 96h	AmpC no deterg	AmpC detergent	Sm TGR block	Pf growth 48h	SARS PLP yeast
CCc1nnc(N/N=C/c2cc(Br)c(O)cc2O)n1N	-	-	-	35µM	?	-
CCn1cc(C(=O)NCC(C)C)c(=O)c2cc(F)c(N3CCN(C(=O)c4ccco4)CC3)cc21	-	-	-	-	4.1µM	-
CSc1ccccc1NC(=O)CN(c1cccc(C)c1)S(C)(=O)=O	.	-	-	-	-	-
Cc1nn(-c2ccc(N3CCCC3)nn2)c(C)c1CCC(=O)N1CCN(c2ccc(F)cc2)CC1	.	.	-	-	.	.
Cc1ccc2c(C)c(C(=O)N(Cc3ccc(N(C)C)cc3)C3CCS(=O)(=O)C3)oc2c1 (stereo not given)	?	-	-	-	?	-
Cc1cc(NC(=O)CSc2nc(-c3cccs3)cc(C(F)(F)F)n2)no1	1.9µM	-	?	-	?	-
O=c1c2c3c(sc2n2cnnc2n1-c1ccccc1)N(Cc1ccccc1)CCC3	4.1µM	-	?	25µM	?	-
O=C(N/N=C/c1ccc(Cl)cc1Cl)C(=O)NC1CC1	?	-	-	-	-	-
C=C1C(=O)O[C@@H]2C[C@@H](C)[C@@H]3C=CC(=O)[C@@]3(C)[C@@H](OC(C)=O)[C@H]12	2.9µM	-	-	-	2.1µM	-
c1ccc(CCNc2c3c(nc4ncnn24)CCC3)cc1	-	-	-	-	1.5µM	-
CCOC(=O)N1CCC(NS(=O)(=O)c2cc3c(cc2Cl)NC(=O)CO3)CC1	0.21µM	-	-	-	?	-
CN(C)c1nccc(Nc2ccccc2)c1C#N	-	-	?	-	-	-
COCc1cc(Sc2ccc(Br)cc2)nc(-c2ccccc2)n1	-	-	-	?	?	-
Cc1cc(C)c2c(CC(=O)Nc3c(C(=O)c4ccc(F)cc4)oc4ccccc34)coc2c1	.	.	-	-	.	.
CC(C)c1nn2c(=O)cc(COC(=O)c3ccc(NC(=O)COc4ccccc4)cc3)nc2s1	.	.	-	-	.	.
O=c1[nH]c(=O)n(C2CCCCCC2)c(O)c1C=NCc1ccc(F)cc1	-	-	?	-	?	-
CCOC(=O)N1CCC(NS(=O)(=O)c2cc(Br)cc3c2N(C(=O)CC)CC3)CC1	-	-	?	-	8.3µM	-
CCOC(=O)c1cn(CC)c2cc3c(cc2c1=O)OCO3	?	-	-	-	-	-
COc1cc2cncc(Cc3ccc(Cl)cc3)c2cc1OC	?	-	-	-	8.3µM	-
